A short description of assay [1]: SK-BR-3 cell growth inhibitors, pilot screen, 24 h, human (AID 572;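 active = viability at or below 10% of carrier control in both of two separate runs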;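 note: compound exposure lasted between 18 and 24 h rather than exactly 24 h; 100% = carrier-treated control wells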). Conditions: SK-BR-3 viability, CellTiter-Glo luminescence, at 10 µM, stronger effect = lower value.
Assay [2] can be described thus: HUVEC growth inhibition – cell-based, human, primary screen (AID 575;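 active = viability at or below 30% in both replicate assays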;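 note: 100% = median of untreated cell wells with 0.1% DMSO on each plate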). Conditions: HUVEC proliferation, CellTiter-Glo luminescence, 72 h; at 10 µM; stronger effect = lower value.
Assay [3] in a line: growth inhibitors of H69AR lung tumor, primary screen, human, duplicate replicates (AID 580;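 active = viability at or under a set limit in both replicates, limit being median viability minus 3 SD, cut at about 48% in these data, passing the limit was not always enough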;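 note: 100% = mean luminescence of untreated wells and 0% = no signal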). The note with it: H69AR lung tumor cells viability, ATP luminescence, 72 h; at 10 µM; stronger effect = lower value.
The nature of assay [4]: reversal of MRP1-mediated doxorubicin resistance, pilot screen, H69AR cells, doxorubicin co-treatment (AID 601;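 active = viability loss from added drug above about 55%, and viability with drug at most 40%, in both replicates, limit read from the data, passing the limit was not always enough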). The note with it: CellTiter-Glo, 72 h, at 10 µM; for differential viability (reversal): stronger effect = higher value.
Assay [5] is described as follows: 384-well plate pilot, post-Golgi transport modulator project, inhibition of yeast transport mutant growth (AID 636; in the data active = inhibition above about 31%). The note with it: absorbance 615 nm, about 18 h, stronger effect = higher value.
Assay [6] in a line: growth suppression of yeast trafficking mutant, preliminary HTS, modulators of trafficking downstream of Golgi apparatus project, 1536-format plate, OD 615 nm (AID 637; in the data active = inhibition above about 30%). The note with it: yeast transport mutant growth, absorbance 615 nm, 18 h; stronger effect = higher value.
Assay [7] in a line: OD615 S. cerevisiae growth inhibition, permissive medium, pilot counter-assay, permissive growth control for S. cerevisiae lifespan shortening project (AID 705;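 active = growth inhibition above 25% in both replicates, a cutoff set 3 SD above the mean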). The note with it: OD615, 24 h, at 10 µM, stronger effect = higher value.
The nature of assay [8]: Restrictive medium S. cerevisiae growth inhibition, OD615, pilot screen of yeast lifespan reduction project, restrictive growth control (AID 706;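 active = growth inhibition above a set limit, 3 SD over mean compound inhibition, in both replicates, cut at about 43% in these data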;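 note: modified DeaD lifespan yeast strain shifted to restrictive glucose medium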). Conditions: OD615, 48 h, at 10 µM, stronger effect = higher value.
Assay [9] in a line: viability gain of MRP-1-high H69AR cells under doxorubicin, pilot screen, MRP-1 activator project, CellTiter-Glo, duplicate (AID 807).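 Note: compound pretreatment 18-22 h then 72 h combined with doxorubicin; 0% = doxorubicin alone and 100% = vehicle without doxorubicin.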 The note with it: H69AR viability with doxorubicin, CellTiter-Glo luminescence; at 10 µM; stronger effect = higher value.
Assay [10] can be described thus: growth suppression of beta-catenin knockout HCT116, pilot screen, human colon tumor cells (AID 823;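 active = cell viability at or below a set limit in both duplicate runs, the limit being the all-compound median minus 4 SD, cut at about 23% in these data, passing the limit was not always enough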;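 note: 0% = wells killed by 20 µM Hyamine and 100% = untreated DMSO cell wells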). The note with it: CellTiter-Glo, 60 h, at 10 µM, stronger effect = lower value.
The nature of assay [11]: growth suppression of PTEN-deleted HCT116, pilot screen, cell-based, HCT116 clonal line, CellTiter-Glo (AID 824;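 active = viability at or below 27.92% in each of two runs, the all-compound median minus 4 SD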;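 note: 0% = 20 µM Hyamine control and 100% = vehicle cell control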). The note with it: 60 h, at 10 µM, stronger effect = lower value.
Assay [12] is described as follows: inhibitors of the yeast RAM network, pilot screen, dse1pr::URA3 reporter, 5-FOA selection (AID 869;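 active = inhibition over a set limit, the all-compound mean plus 3 SD, in both replicate runs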;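 note: 0% = DMSO wells with no growth and 100% = 10 µM 1-NA-PP1 with full growth; RAM network block rescues cells from 5-FOA so hits raise OD615 growth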). The note with it: S. cerevisiae dse1pr::URA3 5-FOA growth, OD615, 2 d; at 10 µM; stronger effect = higher value; strain carries analog-sensitive mutant Cbk1 kinase.
Assay [13] can be described thus: RAM signaling pathway blockade in yeast – S. cerevisiae, Pdr1DBD-CYC8 efflux-inhibited sensitized strain, primary screen (AID 1298;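 active = RAM network inhibition above 8.4% in each of two replicates, 3 SD over the compound average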;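 note: 0% = DMSO untreated cells without growth and 100% = 10 µM 1-NA-PP1 full growth; higher means more yeast growth rescued from 5-FOA killing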). The note with it: S. cerevisiae cbk1-as DSE1-URA3 strain, 5-FOA growth OD615, 2 d; at 50 µM; stronger effect = higher value.
The mark [14] stands for this setting: H69AR cells + 2 uM doxorubicin, measured here: viability with 2 uM doxorubicin, stronger effect = lower value.
[15] abbreviates: H69AR cells, compound alone cytotoxicity.

SMILES strings stand for the structures. Results filed as inconclusive are left out. Calls of active or inactive are those of the source.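 Rule for the calls, unless noted: active = viability increase at or above a cutoff of the median across tested compounds plus 3 SD (cut at about 8.5% in these data, passing the limit was not always enough); inconclusive = some gains above the cutoff, reason not given; inactive = the rest.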

For `CC12CN3CCN(CC(C3)C1(O)CN1CCCCC1)C2` (stereo not given), the viability in assay [1] is 119% (inactive); in assay [2], 95.5% (inactive); in assay [3] it was 92.5% (inactive); in assay [4] (setting [14]) it was 89.2%; in assay [4] (setting [15]), 92.5%; in assay [10], 88.3% (inactive). In [11], the viability is 85.1% (inactive). Besides, the differential viability (reversal) in assay [4] (H69AR cells + 2 uM doxorubicin) is 3.25% (inactive). Also, the inhibition in [5] was -8.13% (inactive); in assay [6] it was -0.18% (inactive); in assay [12], 1.06% (inactive). In addition, the growth inhibition in [7] is -9.73% (inactive); in assay [8], -6.28% (inactive). The viability increase in assay [9] is -1.63% (inactive). Besides, in assay [13], the RAM network inhibition is 1.07% (inactive).
`CC1CCN(c2c(NCc3ccc(C(=O)N4c5ccccc5CC4C)cc3)c(=O)c2=O)CC1` (stereo not given): the viability is 95% (inactive) in assay [1]; 70.5% (inactive) in [2]; 37.2% (active) in assay [3]; 48.7% in [4] (setting [14]); 37.2% in assay [4] (setting [15]); 72.1% (inactive) in assay [10]. The viability in [11] was 66.8% (inactive). In [4] (H69AR cells + 2 uM doxorubicin), the differential viability (reversal) was -11.5% (inactive). For the same molecule, the values for the inhibition in [5], in assay [6] and in assay [12] were -0.13% (inactive), 2.33% (inactive) and 2.15% (inactive), respectively. The growth inhibition is -17.3% (inactive) in assay [7] and -17.2% (inactive) in assay [8]. In assay [9], the viability increase is -7.24% (inactive). Moreover, the RAM network inhibition in assay [13] was 2.31% (inactive).
As for `COC(=O)c1ccc(NC(=O)C2C3CCC(C3)C2C(=O)O)cc1` (stereo not given), the viability in [1] was 96% (inactive); in assay [2], 113% (inactive); in assay [3], 90.4% (inactive); in assay [4] (setting [14]), 90%; in assay [4] (setting [15]) it was 90.4%; in [10] it was 93.7% (inactive). Further, the viability in [11] is 93.6% (inactive). For the same molecule, the differential viability (reversal) in assay [4] (H69AR cells + 2 uM doxorubicin) is 0.415% (inactive). For the same molecule, the values for the inhibition in assay [5], in assay [6] and in assay [12] were 2.13% (inactive), 6.55% (inactive) and 1.04% (inactive), respectively. The growth inhibition in [7] was 10.2% (inactive); in assay [8] it was 1.67% (inactive). In [9], the viability increase was -2.31% (inactive). Also, in [13], the RAM network inhibition was 1.43% (inactive).
`COc1cc(C(=O)NCCc2ccc3c(c2)OCCO3)ccc1OCC(=O)N1CCOCC1`: the viability is 100% (inactive) in [1]; 112% (inactive) in assay [2]; 93.3% (inactive) in assay [3]; 92% in assay [4] (setting [14]); 93.3% in assay [4] (setting [15]); 97.6% (inactive) in assay [10]. In [11], the viability is 96.3% (inactive). Also, the differential viability (reversal) in [4] (H69AR cells + 2 uM doxorubicin) was 1.3% (inactive). In addition, the inhibition is -5.95% (inactive) in [5], -6.55% (inactive) in assay [6] and 1.68% (inactive) in assay [12]. Moreover, the growth inhibition in [7] was -14.7% (inactive); in assay [8], -16% (inactive). Besides, in [9], the viability increase was -2.17% (inactive). Also, the RAM network inhibition in assay [13] was 1.5% (inactive).
As for `C(=N\n1cnnc1)/c1cccc(OCCOc2ccccc2)c1`, the viability was 76% (inactive) in assay [1]; 96.2% (inactive) in assay [2]; 94.6% (inactive) in [3]; 90.5% in assay [4] (setting [14]); 94.6% in assay [4] (setting [15]); 89% (inactive) in assay [10]. Besides, in [11], the viability was 94.9% (inactive). The differential viability (reversal) in [4] (H69AR cells + 2 uM doxorubicin) was 4.15% (inactive). Besides, the inhibition in assay [5] is -4.53% (inactive); in assay [6], 2% (inactive); in assay [12] it was 1.81% (inactive). Moreover, the growth inhibition in assay [7] was -7.18% (inactive); in assay [8] it was 13.9% (inactive). The viability increase in assay [9] is 0.62% (inactive). Also, the RAM network inhibition in assay [13] was 0.17% (inactive).
Consider `O=C(CN1CCN(Cc2ccccc2)CC1)NCC1COc2ccccc2O1` (stereo not given), for which the viability in [1] is 108% (inactive); in assay [2] it was 110% (inactive); in assay [3] it was 93.2% (inactive); in assay [4] (setting [14]), 86.6%; in assay [4] (setting [15]), 93.2%; in [10], 93.6% (inactive). Also, in assay [11], the viability was 96.9% (inactive). The differential viability (reversal) in assay [4] (H69AR cells + 2 uM doxorubicin) is 6.56% (inactive). The inhibition was -2.53% (inactive) in assay [5], -4.73% (inactive) in assay [6] and -0.145% (inactive) in [12]. For the same molecule, the growth inhibition in assay [7] is -1.31% (inactive); in [8], -5.58% (inactive). Besides, the viability increase in assay [9] is -1.29% (inactive). Besides, in assay [13], the RAM network inhibition is 2.61% (inactive).
For the molecule `CC12CCC(C(=O)N3CCN(C(=O)C45CCC(C)(C(=O)O4)C5(C)C)CC3)(OC1=O)C2(C)C`, the viability was 109% (inactive) in assay [1]; 97.5% (inactive) in assay [2]; 105% (inactive) in [3]; 84.7% in assay [4] (setting [14]); 105% in [4] (setting [15]); 102% (inactive) in assay [10]. In addition, the viability in assay [11] was 94.1% (inactive). In [4] (H69AR cells + 2 uM doxorubicin), the differential viability (reversal) was 20.1% (inactive). Further, the inhibition is -3.47% (inactive) in assay [5], -7.64% (inactive) in assay [6] and 1.42% (inactive) in [12]. The growth inhibition in assay [7] is -17% (inactive); in assay [8] it was -7.99% (inactive). In assay [9], the viability increase is -0.17% (inactive). For the same molecule, in assay [13], the RAM network inhibition is 0.26% (inactive).
On to `Cc1cc(NC(=O)CSc2nc3c(c(-c4cccnc4)c2C#N)CCC3)no1`, for which the viability in assay [1] is 65% (inactive); in [2], 111% (inactive); in assay [3], 90.9% (inactive); in assay [4] (setting [14]), 84.3%; in assay [4] (setting [15]), 90.9%; in assay [10], 101% (inactive). Besides, the viability in assay [11] is 98.5% (inactive). The differential viability (reversal) in assay [4] (H69AR cells + 2 uM doxorubicin) is 6.63% (inactive). Besides, the inhibition was -5.6% (inactive) in assay [5], -3.09% (inactive) in assay [6] and 1.75% (inactive) in assay [12]. Moreover, the results for the growth inhibition in assay [7] and in assay [8] were 2.25% (inactive) and 1.02% (inactive), respectively. Also, in assay [9], the viability increase was 0.51% (inactive). For the same molecule, the RAM network inhibition in [13] is 5.05% (inactive).
Take `COCc1cc(C)nc(Nc2ccc(C)cc2C)c1C#N`: the viability was 70% (inactive) in [1]; 84.8% (inactive) in [2]; 104% (inactive) in assay [3]; 95.1% in assay [4] (setting [14]); 104% in assay [4] (setting [15]); 97.2% (inactive) in assay [10]. Moreover, in assay [11], the viability was 90.6% (inactive). Besides, the differential viability (reversal) in [4] (H69AR cells + 2 uM doxorubicin) is 9.25% (inactive). In addition, the inhibition was -2.43% (inactive) in assay [5], 2.46% (inactive) in [6] and 1.15% (inactive) in [12]. The growth inhibition in assay [7] is -9.57% (inactive); in assay [8], -2.85% (inactive). In assay [9], the viability increase is -4.12% (inactive). Further, the RAM network inhibition in assay [13] is 0.15% (inactive).
In the case of `Cc1ccc(N2C(=O)c3oc4ccccc4c(=O)c3C2c2cccc(O)c2)nc1` (stereo not given), the viability in assay [1] was 102% (inactive); in assay [2], 59.1% (inactive); in assay [3], 91.8% (inactive); in [4] (setting [14]), 103%; in assay [4] (setting [15]), 91.8%; in [10] it was 73.1% (inactive). The viability in [11] is 71.7% (inactive). Further, the differential viability (reversal) in assay [4] (H69AR cells + 2 uM doxorubicin) is -11.7% (inactive). Further, the inhibition in assay [5] is 0.9% (inactive); in [6], 2.17% (inactive); in assay [12] it was 3.22% (inactive). The growth inhibition is -6.7% (inactive) in assay [7] and -3.53% (inactive) in assay [8]. The viability increase in assay [9] was 1.12% (inactive). For the same molecule, the RAM network inhibition in assay [13] was 7.27% (inactive).
As for `Cn1c(C(=O)Nc2ccc3c(c2)OCO3)cc2c(=O)n(C)c3ccccc3c21`, the viability was 73% (inactive) in assay [1]; 72.6% (inactive) in assay [2]; 34.2% (active) in assay [3]; 26.6% in [4] (setting [14]); 34.2% in assay [4] (setting [15]); 92.4% (inactive) in assay [10]. Also, the viability in assay [11] was 91.5% (inactive). The differential viability (reversal) in assay [4] (H69AR cells + 2 uM doxorubicin) is 7.56% (inactive). The inhibition is -2.18% (inactive) in [5], 2% (inactive) in assay [6] and 3.22% (inactive) in [12]. For the same molecule, the growth inhibition in assay [7] is -4.94% (inactive); in assay [8], -3.57% (inactive). In addition, the viability increase in [9] is -2.91% (inactive). Besides, the RAM network inhibition in assay [13] was 4.86% (inactive).

Values taken from PubChem BioAssay.
